Among the data in ChEMBL document CHEMBL3988442, “University of Dundee, Small-Polar-MMV Screening Library” (2021) are Percent Effect values, retold here.

The assay is filed under the species Homo sapiens. The assay can be described thus: To identify inhibition of the IFN signalling (Jak-Stat) pathway via expression of an eGFP reporter gene under the control of an IFN-stimulated response element (ISRE) containing MxA promoter. As to conditions: 30 µM. The arrangement: scale not given: direction of the effect not stated beside the values. In kind it is functional.
`O=C1COC2(CCN(C(=O)c3ccco3)CC2)CN1Cc1ccccn1`: the Percent Effect is -15.4%.
As for `Cc1ccn(-c2cccc(C(=O)N3CCCC(n4ccnc4C)C3)c2)n1` (stereo not given), the Percent Effect was found to be 26.1%.
Turning to `Cc1ccoc1-c1nnc(CN2CCn3c(nnc3C3CC3)C2)o1`, the Percent Effect stood at 7.27%.
As for `CC(=O)N1CCCC1c1csc(Nc2cnccn2)n1` (stereo not given), the figure is 20%; as for `Fc1ccc(-c2nnc(CN3CCn4c(nnc4C4CC4)C3)o2)cc1`, -0.798%.
On to `CC(C)c1cc(NC(=O)CN2CCNC(=O)C2)on1`, for which the Percent Effect was found to be 1.34%.
On to `CN(C)c1ccc(NC(=O)NCc2ccccn2)cn1`, for which the Percent Effect is -8.9%.
Then `CNc1snc(C)c1C(=O)N1CCCC(n2nc(C)cc2C)C1` (stereo not given), with -7.89%.
For the compound `COc1ccc(CN2CCC[C@@H]3CN(C(=O)c4ccco4)C[C@@H]32)cc1`, the Percent Effect stood at 3.21%.
Regarding `O=C(c1cc(Cl)c2c(c1)OCCO2)N1CCCC(n2cncn2)C1` (stereo not given), the Percent Effect amounted to 6.76%.
Take `CCC(=O)N1CCC(O)(c2ncc(OC)nc2OC)CC1`: the Percent Effect worked out at 8.31%.
Then `CCCn1ncc2c(C(=O)Nc3n[nH]c(SC)n3)cc(C3CC3)nc21`, with 13.4%; and `Cc1nc(CN(C)C2CCN(CCCOc3ccccc3)C2)no1` (stereo not given), with 8.47%; and `CCOc1ncccc1NC(=O)NC1CCCN(c2ncccn2)C1` (stereo not given), with 8.06%.
In the case of `COC(=O)NCc1cc2n(n1)CCCN(C(C)=O)C2`, the Percent Effect is -0.185%.
As for `Fc1ccc(CN2CCC(c3n[nH]c4ncccc34)CC2)cc1F`, the figure is 16.9%; as for `c1ccc(-c2nc(CN3CCc4c(ncn4C4CC4)C3)cs2)cc1`, 28.5%; as for `Cc1ccc(C(=O)N2CCCC3(CCCC(=O)N3C)C2)cc1F` (stereo not given), 5.96%.
In the case of `Cc1nn(C)c(N(C)C)c1CNC(C)c1cccc(OC(C)C)c1` (stereo not given), the Percent Effect came to 15.4%.
In the case of `c1csc(-c2nc(CN3CCn4c(nnc4C4CC4)C3)co2)c1`, the Percent Effect is 7.72%.
